Activity calls are given as the source filed them. Cut-off read from the data, not from the text of the source: active = inhibition of mean fluorescence above about 33%; inactive = the rest.

Data on 7 compounds can be found in PubChem BioAssay AID1014 (NMMLSC, 2008).

The nature of the assay: quorum sensing inhibitors in bacterial reporter, SAR follow-up, flow cytometry, SAR analogs (AID 1014).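 Note: Staphylococcus aureus RN6390 with RNAIII-GFP reporter stimulated by AIP; bacteria incubated with compound for 3 hours at 37 °C.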 The settings on record: at 20 µM, stronger effect = higher value; inhibition of percent positive cells: flow cytometry fluorescence, measured here: percent reporter-positive cells.

Turning to `COc1cc(C(=O)NCC(c2cccnc2)N2CCN(c3ccccc3F)CC2)cc(OC)c1OC` (centres undefined), the inhibition of mean fluorescence is -57.3% (inactive) and the inhibition of percent positive cells is -1.5%.

As to `CC1CCCN(C(C(=O)Nc2ccc(C(C)C)cc2)c2ccc3c(c2)OCO3)C1` (centres undefined), the inhibition of mean fluorescence was 23.8% (inactive) and the inhibition of percent positive cells was 0.5%.

In the case of `Cc1ccc(Nc2c(F)c(F)c(F)c(F)c2C(=O)O)cc1`, the inhibition of mean fluorescence was 9.9% (inactive) and the inhibition of percent positive cells is -0.2%.

With `COc1ccc(S(=O)(=O)c2nnn3c2nc(Nc2ccccc2C)c2ccccc23)cc1`, the inhibition of mean fluorescence is -17.1% (inactive) and the inhibition of percent positive cells amounted to 0.4%.

Consider `CC(C)(C)c1ccc(S(=O)(=O)c2nnn3c2nc(Nc2ccccc2)c2ccccc23)cc1`, for which the inhibition of mean fluorescence was -15.5% (inactive) and the inhibition of percent positive cells is -0.9%.

On to `CC(C)c1ccc(S(=O)(=O)c2n[nH]n3c2nc(=O)c2ccccc23)cc1`, for which the inhibition of mean fluorescence was 80.5% (active) and the inhibition of percent positive cells amounted to 22.1%.

Take `CC(C)c1ccc(NC(=O)C(c2ccc3c(c2)OCO3)N2CCc3ccccc32)cc1` (centres undefined): the inhibition of mean fluorescence was 26.3% (inactive) and the inhibition of percent positive cells is -1.6%.
